Records with an inconclusive call do not appear. Calls of active or inactive are those of the source. Unless noted, the call rests on the fitted dose curve; in most records, active means well fitted curve in the direction sought with a large enough effect; inconclusive means small, poorly fitted or top-dose-only effect, or another doubt; inactive means no such curve, though single readings can be large; an effect the other way counts as inactive or inconclusive.

Outcome and Potency data for 34 compounds are collected here from PubChem BioAssay (NCATS).

A short description of assay [1]: Secretion counterscreen for inhibitors of the SERCaMP assay screened against the NCATS CANVASS Library (AID 1347390). In short, it runs like this:
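Luminescence from constitutively secreted GLuc in SH-SY5Y-GLuc STOP cells, read after coelenterazine addition, served as read-out. Compounds tested 0.001 - 77 uM for 20 h at 37C; Brefeldin A as positive control.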

Assay [2] is described as follows: qHTS for activators of Nrf2/ARE signaling pathway screened against the NCATS CANVASS Library (AID 1347391). The method, boiled down:
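Beta-lactamase reporter signal, read as 460 and 530 nm emission under 405 nm excitation after 2 h CCF4 loading, reflected ARE activation in HepG2 cells treated 16 h with an 11-point series.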
On the technique in general: qHTS replaces the single test concentration by a dilution series.

Assay [3] in a line: qHTS for activators of dead-cell proteases activity screened against the NCATS CANVASS Library (AID 1347392). The method, boiled down: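 Luminescent dead-cell protease readout (AAF-aminoluciferin, 15 min, room temperature) after 5 h compound treatment of HepG2 cells (2000/well, pre-attached 18 h). Eleven concentrations.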
Assay [4] in a line: qHTS for inhibitors of ER calcium dysfunction: SERCaMP assay screened against the NCATS CANVASS Library (AID 1347393). To be noted: SH-SY5Y GLuc-SERCaMP (Gaussia luciferase released on ER calcium loss) secretion, thapsigargin, luminescence. In short, it runs like this: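 Thapsigargin-induced ER calcium depletion drives GLuc-SERCaMP secretion from SH-SY5Y cells; compounds given 16 h beforehand were scored by lowered coelenterazine luminescence after 4 h challenge.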

The nature of assay [5]: Vero-766 cells viability qHTS against the NCATS CANVASS Library: Counterscreen for Zika virus inhibition assay (AID 1347394). The method, boiled down:
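CellTiter-Glo luminescence, lower signal indicating cytotoxicity. Vero 766 cells without Zika virus, 1000 cells/well, plated overnight, then treated 72 h at 37C across an 11-point series.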

A short description of assay [6]: qHTS for inhibitors of Wild type Zika virus screened against the NCATS CANVASS Library (AID 1347396). The method, boiled down: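 Vero 766 cells, 1000/well, o/n attach; cpds pin-transferred (11-pt qHTS); WT Zika added; 72 h, 37C, 5% CO2; CellTiter Glo lumi. Uninfected + vehicle = 100% inhibition.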
Assay [7] is described as follows: Viability qHTS for inhibitors of the SERCaMP assay screened against the NCATS CANVASS Library (AID 1347400). In short, it runs like this: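 Seed SH-SY5Y-GLuc SERCaMP MJH297 cells at 1000 per well, incubate 4 h, add compounds across an 11-point range, incubate 48 h at 37C, then add CellTiter-Glo and read luminescence.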
Assay [8] in a line: qHTS for inhibitors of Rabies Virus screened against the NCATS CANVASS Library (AID 1347402; calls by dose curve).
Assay [9] is described as follows: Primary qHTS for Huh7 cytotoxicity: counterscreen for inhibitors of MERS-S pseudotyped particle cell entry (AID 1479147; calls by dose curve). To be noted: outcome: at 57.1 µM (top of the series) unless noted.
A short description of assay [10]: Primary qHTS for inhibitors of MERS-S pseudo-typed particle cell entry (AID 1479149; calls by dose curve). Conditions: outcome: at 57.1 µM (top of the series) unless noted.
Assay [11] can be described thus: Redox Reaction Profiling qHTS: Assay Interference Panel against the NCATS CANVASS Library (AID 1347401). In short, it runs like this: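 Redox-cycling liability assessed as DTT-driven conversion of resazurin (5 uM, with 200 uM DTT, HEPES pH 7.3) to fluorescent resorufin. Fluorescence at 525/598 nm measured initially and after 15 min dark incubation.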
Assay [12] in a line: qHTS to identify inhibitors of the type 1 interferon - major histocompatibility complex class I in skeletal muscle: primary screen against the NCATS Mechanism Interrogation Plate v5.0 (MIPE) Libary (AID 1347411). In short, it runs like this: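 Seed engineered human myoblasts (HLA-B HiBit) in medium without dexamethasone containing 4 ng/ml IFN-beta; after 1 hr add compound titrations (top 46 uM final). Incubate 24 hrs at 37 C, lyse 10 min with HiBiT reagent, read luminescence.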

The nature of assay [13]: qHTS to identify inhibitors of the type 1 interferon - major histocompatibility complex class I in skeletal muscle: primary screen against the NCATS LOPAC collection (AID 1347405). In short, it runs like this:
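First, engineered myoblasts carrying HLA-B-HiBiT were seeded in medium lacking dexamethasone with 4 ng/ml IFN-beta. After 1 hr, compounds were pinned in (top 46 uM final, 7 points). After 24 hrs at 37 C, luminescence was measured following 10 min lysis.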

Assay [14] is described as follows: qHTS for inhibitors of adenylyl cyclases using a fission yeast platform: a pilot screen against the NCATS LOPAC library (AID 1347410). The method, boiled down: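 Read-out: fbp1-GFP fluorescence by laser scanning cytometry (488 nm laser), a gain of signal when AC/cAMP-PKA signalling is inhibited. Strain CHP2027 expressing AC9, GNAS and PDE4D2; compounds at up to 57 µM; 18 h, 30C.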

A short description of assay [15]: Validation qHTS assay for inhibitors of Activation Induced Cytidine Deaminase (AID): UDG Counterscreen signal (AID 1347427). In short, it runs like this: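 Fluorescence at 560 nm excitation, 665 nm emission reports UDG signal after 250 mM NaOH (2x) addition and 30 min. Enzymes (AID 1 uM, UDG 2 U/mL, at 4/3x) preincubated 10 min with compound, then 4 h with 4x 250 nM DJC20/DJC23 substrate at room temperature.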

Assay [16] has as its target Single-stranded DNA cytosine deaminase (Homo sapiens) (UniProt Q9GZX7). Description: Validation qHTS assay for inhibitors of Activation Induced Cytidine Deaminase (AID): AID signal (AID 1347429). In short, it runs like this:
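Steps: dispense AID with UDG; pin-transfer compound up to 114 uM final; add DJC20/DJC23 substrate and hold 4 hr at room temperature; add NaOH, hold 30 min; read FRET signal (540/590 nm).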

Chain of Single-stranded DNA cytosine deaminase (Homo sapiens) (Q9GZX7 whole entry, looked up): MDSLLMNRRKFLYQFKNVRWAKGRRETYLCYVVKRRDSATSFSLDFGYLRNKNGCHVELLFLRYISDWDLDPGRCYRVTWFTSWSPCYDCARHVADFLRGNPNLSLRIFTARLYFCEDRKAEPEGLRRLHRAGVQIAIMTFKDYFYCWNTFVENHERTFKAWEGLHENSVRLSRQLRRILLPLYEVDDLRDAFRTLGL

Turning to `O=C1C[C@@H]2OCC=C3CN4CC[C@]56c7ccccc7N1[C@H]5[C@H]2[C@H]3C[C@H]46`, the compound was classed as inactive in assay [1], in [2], in assay [3], in assay [5], in [6] and in [7]. Moreover, the result in [8], in [9] and in assay [10] was inactive. In addition, the Potency in assay [4] was 59.6 µM (active).

Consider `COc1ccc2[nH]cc(CCN)c2c1`, for which the compound was called inactive in assay [1], in assay [2], in assay [3], in assay [5], in [6] and in assay [11]. In addition, the result in assay [8] was inactive.

For the compound `CC(=O)c1c(O)c(C)c(O)c(Cc2c(O)c3c(c(C(=O)/C=C/c4ccccc4)c2O)OC(C)(C)C=C3)c1O`, the result in assay [12] was inactive.

As for `Nc1ccc(CCN2CCN(c3cccc(C(F)(F)F)c3)CC2)cc1`, the Potency entry in [13], in assay [15] and in assay [16] was “inactive” throughout. Besides, in assay [14], the result was inactive.

For the compound `CC(C)(O)[C@@H]1C2OC(=O)[C@@H]1[C@]1(O)C[C@H]3O[C@]34C(=O)O[C@H]2[C@]14C` (tested in a mixture with another compound), the Potency result in assay [13], in assay [15] and in assay [16] was “inactive” each time. In assay [14], the compound was called inactive.

Regarding `CP(=O)(O)C1=CCNCC1`, the Potency entry in assay [13], in [15] and in assay [16] was “inactive” each time. For the same compound, in assay [14], the call was inactive.

On to `C#CCN[C@H](C)Cc1ccccc1`, for which the Potency entry in [13], in assay [15] and in assay [16] was “inactive” in each case. The compound was classed as inactive in assay [14].

Regarding `CC(N)[C@H](O)c1ccc(O)c(O)c1` (some centres not stated), the Potency result in assay [13], in assay [15] and in assay [16] was “inactive” throughout. Further, the compound was called inactive in [14].

Take `Cc1c2ccncc2c(C)c2c1[nH]c1ccccc12`: the Potency in assay [13] was 7.08 µM (active). Also, the compound was called inactive in assay [14]. The Potency result in assay [15] and in assay [16] was “inactive” throughout.

As to `CCNC(=O)[C@H]1O[C@@H](n2cnc3c(N)ncnc32)[C@H](O)[C@@H]1O`, the Potency result in assay [13], in assay [15] and in assay [16] was “inactive” throughout. In addition, the compound was classed as inactive in assay [14].

Take `CC(C)NP(=O)(NC(C)C)OP(=O)(NC(C)C)NC(C)C`: the Potency entry in assay [13], in assay [15] and in assay [16] was “inactive” in each case. For the same compound, in assay [14], the result was inactive.

On to `CNc1ccc2oc(C[C@H]3O[C@@]4(CC[C@H]3C)O[C@H]([C@H](C)C(=O)c3ccc[nH]3)[C@H](C)C[C@H]4C)nc2c1C(=O)O`, for which the Potency in assay [13] was 3.98 µM (active). In addition, the compound was called inactive in assay [14]. Further, the Potency result in [15] and in assay [16] was “inactive” each time.

For the compound `CCCC[N+]1(C)C2CC(OC(=O)[C@H](CO)c3ccccc3)CC1C1OC12` (some centres not stated), the Potency entry in assay [13], in assay [15] and in assay [16] was “inactive” each time. Further, the compound was classed as inactive in assay [14].

For `CC(Cc1ccc(OCC(=O)O)cc1)NCC(O)c1cccc(Cl)c1` (configuration not stated), the Potency result in [13], in assay [15] and in assay [16] was “inactive” in each case. Further, in assay [14], the compound was called inactive.

For the compound `NCCc1ccc(S(=O)(=O)F)cc1`, the Potency entry in assay [13], in assay [15] and in assay [16] was “inactive” throughout. For the same compound, the result in assay [14] was inactive.

As to `CC12NC(Cc3ccccc31)c1ccccc12` (configuration not stated), the Potency result in [13], in assay [15] and in assay [16] was “inactive” in each case. In assay [14], the call was inactive.

Consider `NCCc1c[nH]c2ccc(C(N)=O)cc12`, for which the Potency entry in assay [13], in assay [15] and in [16] was “inactive” each time. In addition, the compound was called inactive in assay [14].

Turning to `CC(C)(C)c1o[nH]c(=O)c1CC(N)C(=O)O` (configuration not stated), the Potency result in assay [13], in assay [15] and in assay [16] was “inactive” each time. The result in assay [14] was inactive.

As for `CCCN1CC[C@@H]2c3cc(O)ccc3CC[C@@H]21`, the Potency result in [13], in assay [15] and in [16] was “inactive” in each case. Besides, the call in [14] was inactive.

As for `C[N+]1(C)C2CCC1CC(OC(=O)c1c[nH]c3ccccc13)C2` (configuration not stated), the Potency result in assay [13], in assay [15] and in assay [16] was “inactive” in each case. In addition, in assay [14], the result was inactive.

For the compound `CO[C@H]1CC=C2CCN3CCC4=C(CC(=O)OC4)[C@]23C1`, the Potency entry in assay [13], in assay [15] and in [16] was “inactive” in each case. In assay [14], the compound was classed as inactive.

With `CC(=O)OCC1=C(C(=O)O)N2C(=O)[C@@H](NC(=O)CCC[C@@H](N)C(=O)O)[C@H]2SC1`, the Potency result in assay [13], in [15] and in [16] was “inactive” in each case. In addition, the compound was called inactive in assay [14].

`CCS(=O)(=O)Nc1cccc(C(=C2CCCCC2)c2cnc[nH]2)c1`: the Potency entry in assay [13], in assay [15] and in [16] was “inactive” throughout. For the same compound, the call in assay [14] was inactive.

Consider `COC(=O)N1CCN(C(=O)Cc2ccc(Cl)c(Cl)c2)C(CN2CCCC2)C1` (configuration not stated), for which the Potency result in assay [13], in assay [15] and in [16] was “inactive” in each case. Besides, the compound was called inactive in assay [14].

In the case of `Cc1sc2ccccc2c1CC1=NCCN1`, the Potency entry in [13], in assay [15] and in assay [16] was “inactive” in each case. The call in assay [14] was inactive.

In the case of `NC(C(=O)O)c1cc(=O)[nH]o1` (configuration not stated), the Potency entry in [13], in [15] and in assay [16] was “inactive” in each case. Moreover, in assay [14], the call was inactive.

On to `Clc1ccc(N2CC3CCC(C2)N3)nn1`, for which the Potency entry in assay [13], in [15] and in [16] was “inactive” each time. Besides, in [14], the compound was classed as inactive.

Regarding `CCCN(CCC)[C@@H]1CCc2cccc(O)c2C1`, the Potency result in [13], in [15] and in [16] was “inactive” each time. For the same compound, the compound was called inactive in assay [14].

As to `CC(=O)NBr`, the Potency result in assay [13], in [15] and in assay [16] was “inactive” in each case. Moreover, in assay [14], the call was inactive.

Regarding `NC(CCCCCP(=O)(O)O)C(=O)O` (configuration not stated), the Potency entry in assay [13], in assay [15] and in [16] was “inactive” in each case. Also, in [14], the compound was classed as inactive.

As to `NC(=O)c1ccc(OCC(O)CN2CC=C(c3ccc(F)cc3)CC2)cc1` (configuration not stated), the Potency result in [13], in [15] and in assay [16] was “inactive” throughout. For the same compound, the compound was classed as inactive in assay [14].

As for `CN(C(=O)Cc1ccc(Cl)c(Cl)c1)C(CN1CCCC1)c1cccc(OCC(=O)O)c1` (configuration not stated), the Potency entry in assay [13], in [15] and in [16] was “inactive” in each case. Also, the compound was classed as inactive in assay [14].

For the compound `Cc1o[nH]c(=O)c1CC(N)C(=O)O` (configuration not stated), the Potency entry in assay [13], in assay [15] and in assay [16] was “inactive” in each case. Besides, the compound was classed as inactive in assay [14].

Turning to `CCCN1CCC[C@@H](c2cccc(O)c2)C1`, the Potency result in assay [13], in [15] and in [16] was “inactive” throughout. In addition, in assay [14], the result was inactive.
